# A selection: hits, their analogues and other compounds. The true share with any hit is near 3.3%.
# Bim-Mcl-1: inhibitors of Bim peptide binding to Mcl-1, primary screen, biochemical, bead-based flow cytometry, multiplex. Induced myeloid leukemia cell differentiation protein Mcl-1 (Homo sapiens), Q07820. Bim peptide-Mcl-1 binding. inhibition, % at 10 µM. 0.1% of 190,000 active. AID 1009, 2008; in the data active means inhibition above about 40%;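 further: 0% = no compound tracer wells and 100% = peptide blocker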
# Target sequence (Q07820 whole entry, looked up): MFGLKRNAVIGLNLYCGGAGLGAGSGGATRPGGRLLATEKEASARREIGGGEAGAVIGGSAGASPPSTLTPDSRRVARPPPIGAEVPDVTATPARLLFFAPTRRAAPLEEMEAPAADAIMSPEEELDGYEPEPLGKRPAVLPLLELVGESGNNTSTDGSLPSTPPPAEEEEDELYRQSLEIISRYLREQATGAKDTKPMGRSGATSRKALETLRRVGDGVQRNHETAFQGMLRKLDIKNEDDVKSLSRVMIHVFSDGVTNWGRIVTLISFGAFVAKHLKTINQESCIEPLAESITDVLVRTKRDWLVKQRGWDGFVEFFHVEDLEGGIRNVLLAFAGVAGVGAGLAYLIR
# p47phox inh: p47phox/p22phox peptide binding inhibitors, primary screen, biochemical, uHTS, NADPH oxidase regulatory subunit | fluorescence polarization, 2 h | inhibition, % at 24.7 µM | 0.53% of 220,000 active | AID 1274, 2008;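 further: 0% = p47phox with labelled peptide and 100% = labelled peptide alone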
# Mcl1 Bid PPI: Mcl-1/Bid binding inhibitors, primary screen, biochemical, TR-FRET, 1536-well; Induced myeloid leukemia cell differentiation protein Mcl-1 (Homo sapiens), Q07820; TR-FRET Mcl-1/Bid-Dy647 peptide binding; inhibition, % at 21.7 µM; 0.97% of 220,000 active;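 active means compounds that cut the binding signal by more than half at the single screening dose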;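 further: His-tagged Mcl-1 with europium anti-His antibody binding Bid BH3 peptide; 0% = Mcl-1 plus peptide wells and 100% = peptide-only wells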
# Mcl1-Noxa inh: Mcl-1/Noxa binding inhibitors, primary screen, biochemical, TR-FRET, 1536-well; inhibition, % at 21.7 µM; AID 1022, 2008; TR-FRET Mcl-1/Noxa peptide binding, 2 h; Induced myeloid leukemia cell differentiation protein Mcl-1 (Homo sapiens), Q07820; 1.5% of 220,000 active;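 active means compounds that cut the protein-peptide binding signal by more than 50% relative to plate controls in a single-dose test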;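 further: His-tagged Mcl-1 with rhodamine Noxa BH3 peptide and terbium anti-His antibody; 0% = Mcl-1 plus Noxa peptide wells and 100% = peptide-only wells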
# 14-3-3 Bad PPI: inhibitors of 14-3-3 zeta/Bad binding, primary screen, biochemical, TR-FRET, bovine 14-3-3 zeta; 14-3-3 protein zeta/delta (Bos taurus), P63103; TR-FRET 14-3-3zeta/Dy647-pBad peptide displacement, 1 h; inhibition, % at 21.7 µM; 0.71% of 220,000 active; AID 781, 2007;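 active means inhibition above about 70%, limit read from the data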;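 further: 0% = full 14-3-3 plus peptide FRET controls and 100% = background without 14-3-3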
# Target sequence (P63103 whole entry, looked up): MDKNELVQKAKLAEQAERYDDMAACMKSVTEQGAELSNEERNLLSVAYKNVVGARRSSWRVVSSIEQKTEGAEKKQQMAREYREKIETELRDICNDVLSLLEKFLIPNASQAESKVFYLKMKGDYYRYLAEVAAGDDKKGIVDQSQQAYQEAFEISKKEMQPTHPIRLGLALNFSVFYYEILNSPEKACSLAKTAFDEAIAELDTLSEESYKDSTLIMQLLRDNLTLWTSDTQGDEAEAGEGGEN
# eIF4E-4G inh: eIF4E–eIF4G protein interaction inhibitors, primary screen, biochemical, uHTS, TR-FRET, eIF4GI fragment; TR-FRET eIF4E-eIF4GI(517-606) binding, 2 h; inhibition, % at 21.7 µM; 0.37% of 220,000 active; AID 782, 2007;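 further: 0% = full FRET control wells and 100% = background wells lacking eIF4GI fragment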
# An asterisk follows results filed as active; · = no result shown; [ ] = dose if it differs, or a comment.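 How the source made its calls, unless noted: active means inhibition above about 30% (limit read from the data); inactive means the rest.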
SMILES,Bim-Mcl-1,p47phox inh,Mcl1 Bid PPI,Mcl1-Noxa inh,14-3-3 Bad PPI,eIF4E-4G inh
O=C(c1cnccn1)N(Cc1cccs1)C1(C(=O)NC2CCCCC2)CCCCC1,54*,-4,1,6,3,1
CCOc1cc(NC(=O)CCl)c(OCC)cc1NC(=O)CCl,·,1,-56,19,3,1
Nc1nc(NCc2ccco2)nc(Nc2ccccc2)c1[N+](=O)[O-],·,76*,-8,17,3,3
O=C(Nc1nc2ccccc2[nH]1)C1CCCC1,1,-6,-7,6,-8,-3
CC1=Nc2ccccc2N=C(NC(=O)c2ccccc2)C1c1ccccc1 (centres undefined),-4,-4,-40,16,-9,-3
Cc1cc(C)c2oc(C(=O)Nc3ccc(S(=O)(=O)N4CCCC(C)C4)cc3)cc(=O)c2c1 (centres undefined),4,-13,-12,-18,7,1
COc1cc(/C=N/NC(N)=O)cc([N+](=O)[O-])c1O,5,0,-11,52*,12,4
CCCn1ncc(CN2CCC(CO)(CC3CCCCO3)CC2)c1C (centres undefined),3,1,-29,1,-6,4
Clc1ccc(OCc2nnc(-c3ccccc3Br)o2)c(Cl)c1,38,43*,-4,4,17,7
C=CCn1cc(/C=N/NC(=O)COc2cccc3cccnc23)c2ccccc21,0,47*,89*,66*,62,13
O=c1cc(-c2ccccc2)[nH]c2ccccc12,0,8,18,13,13,49*[fluorescence artefact?]
COc1ccc(NC(=O)NCCCN2CCN(c3ccccc3F)CC2)cc1,·,-1,-20,56*,-9,-3
CC(C)(C)CC(=O)O/N=C(\N)c1ccccn1,-6,6,85*,-6,6,-2
Cn1cc(C(=O)Nc2ccc(F)c(Cl)c2)cn1,-3,-5,-13,-4,-16,-12
O=c1cc(-c2ccc(O)c(-c3c(O)cc(O)c4c(=O)cc(-c5ccc(O)cc5)oc34)c2)oc2cc(O)cc(O)c12,0,-76,22,112*,3,12
CC(C(=O)NC1CCCCC1)N1CCN(C)CC1 (centres undefined),·,-9,19,13,33,-11
CCOCCCNC(=O)c1ccccc1OC1CCN(S(C)(=O)=O)CC1,0,1,-20,-9,-9,2
c1cc2ccc3ccc(CN4CCOCC4)c4ccc(c1)c2c34,-2,-5,10,29,85*[fluorescence artefact?],9
Cc1cccc(NC(=O)CCS(=O)(=O)c2cccc3nsnc23)c1C,-3,-6,-24,5,-1,10
O=C(Cc1ccc(Cl)cc1)OCc1nnc(-c2ccccc2)o1,-4,-14,-19,6,-13,88*
Cc1cccc(NC(=O)CSc2c3c(nc4ccccc24)CCC3)n1,-1,-5,-15,1,-7,0
Cc1[nH]c2ccccc2c1C(c1ccccn1)N1CCC(C(N)=O)CC1 (centres undefined),-1,14,17,57*,4,2
O=C(CN1C(=O)/C(=C2\SC(=S)N(C3CCS(=O)(=O)C3)C2=O)c2ccccc21)Nc1ccc(F)cc1 (centres undefined),·,26,78*,78*,49,4
CN(C)CC(C)(C)CNC(=O)C1CCN(Cc2ccccc2O)CC1,0,-5,58*,20,43,-20
CCCCn1c(N)c(N(CCOC)C(=O)CN2c3ccccc3CC2C)c(=O)[nH]c1=O (centres undefined),-2,-18,-46,14,-4,2
SMILES,Bim-Mcl-1,p47phox inh,Mcl1 Bid PPI,Mcl1-Noxa inh,14-3-3 Bad PPI,eIF4E-4G inh
O=C(O)C1OC(Oc2c(-c3ccc(O)c(O)c3)oc3cc(O)cc(O)c3c2=O)C(O)C(O)C1O (centres undefined),0,-9,2,53*,-3,7
CCOC(=O)C1(C(=O)OCC)C(c2ccccc2)CC(O)N1C(C)=O (centres undefined),-3,-13,-17,-7,92*,3
O=C(N=C1c2ccccc2CN1c1ccc(F)c(Cl)c1)c1cccnc1Cl,-2,-32,36,2,15,19
O=c1c2ccccc2nc(/C=C/c2cccnc2)n1CCc1ccccc1,·,-4,95*,22,68,11
CN(CCO)S(=O)(=O)c1ccc2c(c1)C(=NO)c1cc(S(=O)(=O)N(C)CCO)ccc1-2,5,-10,83*,39,-8,-1
OC1CCCN(Cc2ccc3ccc4cccc5ccc2c3c45)C1 (centres undefined),0,-5,4,-22,-4,2
C=CCn1c(-c2cc(Cl)ccc2OC)n[nH]c1=S,-6,-5,-11,12,11,1
COc1ccccc1Oc1c(C)oc2c(CN3CCOCC3)c(O)ccc2c1=O,·,0,-15,-7,-5,6
O=c1[nH][nH]c2cc(=O)n(-c3ccc(Cl)cc3)nc12,2,6,-100,-6,92*,0
COc1ccc(CCNC(=O)COc2nncc3ccccc23)cc1,-2,3,-30,6,-10,0
Cc1ccc(-c2ccc(/C=C3/NC(=O)NC3=O)o2)cc1[N+](=O)[O-],2,0,73*,77*,90*[fluorescence artefact?],-3
Cc1nc([N+](=O)[O-])c(SCC(O)CCl)n1Cc1ccc(Cl)cc1 (centres undefined),0,-1,-18,-3,-7,-1
N#Cc1c(NC(=O)CSc2ncnc3sccc23)oc(-c2ccco2)c1-c1ccco1,3,-74,-35,97*,-1,2
COCCn1c(C)cc(C(=O)CSc2nc3ccccc3c(=O)[nH]2)c1C,-2,-13,-46,61*,-17,0
Cc1cc(/C=N/Nc2ccc([N+](=O)[O-])cn2)c(C)n1-c1ccccc1,0,-21,-13,19,33,-27
Cc1cc(=O)n(CC(=O)Nc2cc(Cl)ccc2C)c(C(C)C)n1,0,1,1,17,-5,4
CCN1CCN(Cc2ccc(NC(=O)c3ccc(C)c(NC(=O)C4=NN(c5ccccc5)C(=O)C4)c3)cc2C(F)(F)F)CC1,·,4,-58,63*,63,-7

# Bioassay records: PubChem BioAssay, several laboratories
